Whole data set: some 13,000 compounds, median “IFI” near 4, cut for the highest 2% near 17. The sample as a whole holds a higher share of the highest values than the screen did.

This test can be described thus: GSK_TCMDC: Inhibition Frequency Index (IFI). The number of non-kinase HTS assays where a compound showed > 50 % inhibition, expressed as a percentage of the number of such assays in which the compound was tested. The class given is functional.
In turn, `CCSc1ccc(C)cc1CON1C(N)=NC(N)=NC1(C)C` displayed an IFI of 6.34%.
The same measure for `CN(C)CC(O)COc1ccc(Nc2ncc([N+](=O)[O-])c(Nc3ccccc3O)n2)cc1` (stereo not given): 6.21%; for `O=C(Nc1ccc(C(F)(F)F)cc1)c1cc(Cl)cc2nc(C(F)(F)F)[nH]c12`: 23.4%.
`O=C(NCC1CCC(CNCCc2ccccc2)CC1)Nc1ccc(Cl)c(Cl)c1` (stereo not given): the IFI is 0.72%.
As to `COc1ccc(CNc2ncnc3c2[nH]c2ccc(F)cc23)cc1`, the IFI amounted to 17.2%.
In the case of `C=C(C)CSc1nc2c(c(=O)n1CCc1ccccc1)C1(CCCC1)Cc1ccccc1-2`, the IFI is 0%.
The same measure for `O=C(Nc1ccc(Cl)cc1)N[C@H]1CCN(Cc2ccc(OCCCN3CCCCC3)cc2)C1`: 7.14%; for `Cc1ccc(Nc2nc(C)cc(NC3CC3)n2)cc1`: 4.62%.
Molecule `CCCCN1CCN(c2cc(NS(=O)(=O)c3cccc(C(=O)Nc4ccc(C(F)(F)F)cc4)c3)ccc2OC)CC1` displayed an IFI of 3.55%.
Consider `COc1cccc(OC)c1CN1CCC(N(C)CCCCCCCCCN2CCC(OC(=O)Nc3ccccc3-c3ccccc3)CC2)CC1`, for which the IFI was found to be 17.3%.
As for `CCCNS(=O)(=O)c1ccc(NC(=O)C(C)Oc2ccc([N+](=O)[O-])cc2)cc1` (stereo not given), the IFI was found to be 17.5%.
In the case of `CCNC(=O)Nc1cccc(-c2cccc(-c3nc4cccc(C)c4[nH]3)c2)c1` it was 5.05%; in that of `Cc1ccc(C(=O)Nc2ccc(F)cc2)cc1-c1nc(NC2CC(C)(C)NC(C)(C)C2)nc2c1ccc(=O)n2-c1c(F)cccc1F`, 10.9%.
Take `CN(C)CCNC(=O)c1ccc(-c2cnc3ccc(NCc4ccc(Cl)c(Cl)c4)nn23)cc1`: the IFI stood at 9.02%.
In the case of `COc1cccc(CCc2ccc(O)c3c2C[C@H]2C[C@H]4[C@H](N(C)C)C(O)=C(C(N)=O)C(=O)[C@@]4(O)C(O)=C2C3=O)c1` it was 8.41%; in that of `Cc1cc(-c2cc(Cl)ccc2Cl)no1`, 0%.
In turn, `CC(Oc1cc(-n2cnc3ccc(NC(=O)CCN4CCCCC4)cc32)sc1C(N)=O)c1ccccc1Cl` (stereo not given) had an IFI of 9.35%.
Molecule `COc1ccc2c(c1CNCCCCCCNCc1c(OC)ccc3c1CCCC3)CCCC2` returned an IFI of 11.9%.
For `CC1CCN(Cc2cccc(C(=O)NCc3ccc(F)c(-c4cccc(CN5CCN[C@@H](C)C5)c4)c3)c2)CC1`, the IFI was 5.04%.
The molecule `CCN(CC)CCCN(CCCN(CC)CC)c1cc(C)nc(Nc2ccc3cc(Br)ccc3c2)n1` came in with an IFI of 4.35%.
For the molecule `C=CCn1ccc2c3c(N)nc(N)nc3ccc21`, the IFI worked out at 6.4%.
For `CN(C)c1ccc(CN2CCC(CNC(=O)c3cc(-c4cccc(F)c4)cs3)C2)cc1` (stereo not given), the IFI is 6.12%.
`O=C(NCCc1ccccc1)N(Cc1ccc(-c2cccc(CN3CCNCC3)c2)cc1)C1CCN(Cc2ccccc2)CC1` registered an IFI of 6.67%.
Molecule `O=C(Nc1cccc(C(F)(F)F)c1)Nc1ccc(F)c([N+](=O)[O-])c1` had an IFI of 15.8%.
For `CCOc1ccc(C(Cc2ccccc2)NC(=O)c2cccnc2)cc1OCC` (stereo not given), the IFI is 0.83%.
With `CN(C)CCCNCc1ccc(-c2ccc(F)c(Cl)c2)o1`, the IFI was determined as 6.94%.
Molecule `CC(C)COc1ccc(Cl)cc1Cc1nc(-c2nc3ccc(CN4CCN(C)CC4)cc3[nH]2)co1` showed an IFI of 5.81%.
For `COc1ccc(S(=O)(=O)NCC2CCCN(CCCCCNC(=O)/C=C/c3ccc(Cl)c(Cl)c3)C2)cc1` (stereo not given), the IFI was 9.22%.
The same measure for `O=C1Nc2cccc3c2C1(CCCCN1CCC(c2c(-c4ccc(F)cc4)[nH]c4ccccc24)CC1)CCC3` (stereo not given): 7.91%.
The same measure for `CCCCc1cc(O)c2c(c1)OC(C)(C)C=C2C1=CCN(Cc2ccccc2)CC1`: 1.43%; for `COc1ccc(Nc2c3ccc(Cl)cc3nc3ccc(OC)cc23)cc1`: 5.11%; for `CC(CCCC(=O)Nc1ccc(CC(C)NCCc2cccc(Cl)c2)cc1)NCCc1cccc(Cl)c1` (stereo not given): 11.9%.
In turn, `Cc1ccc(Nc2nccc(NCC(O)c3cccc(C(F)(F)F)c3)n2)cc1` (stereo not given) gave an IFI of 17.9%.
`c1ccc(Oc2ccc(Nc3ccnc(Nc4ccc(CN5CCOCC5)cc4)n3)cc2)cc1` showed an IFI of 20.2%.
Regarding `CSc1ccc2ccccc2c1CNCCCCCCNCc1c(SC)ccc2ccccc12`, the IFI is 12.3%.
As to `CCOC(=O)C(NC(=O)c1ccc([N+](=O)[O-])o1)C(C)C` (stereo not given), the IFI is 1.41%.
In turn, `O=S(=O)(Nc1cccc(CCN2CCCCC2CCN2CCCC2)c1)c1ccc2ccccc2c1` (stereo not given) showed an IFI of 13.1%.
For the molecule `CCOc1ccc2nc3cc(NC(=O)c4ccco4)ccc3c(N)c2c1`, the IFI is 20.5%.
In turn, `CCn1c(-c2nonc2N)nc2c(-c3cccc(NC(=O)Nc4cccc(C#N)c4)c3)ncc(OCCCN)c21` returned an IFI of 16.7%.
Consider `COc1ccc(CCN(C)CCCN2CCC(NC(=O)c3cccc4c(=O)c5ccccc5sc34)CC2)cc1OC`, for which the IFI was determined as 21.9%.
`Cc1ccoc1C(=O)Nc1cccc(-c2cccc(-c3nc4cc(C(F)(F)F)ccc4[nH]3)c2)c1` showed an IFI of 6.48%.
In turn, `COc1cccc(CCNc2nc(NCc3ccccc3)c3cc(OC)c(OC)cc3n2)c1` came in with an IFI of 5.93%.
The same measure for `CCOc1cc2ncnc(Nc3ccc(OCc4c(F)cccc4F)c(OC)c3)c2cc1OCC`: 0%.
Take `Cc1cccc(N2CCN(C3CCC(NC(=O)c4cc5ccccc5[nH]4)CC3)CC2)c1C` (stereo not given): the IFI worked out at 22.9%.
The same measure for `Cc1cnc(Nc2cccc(CCN3CCOCC3)c2)nc1NC(C)C`: 17.2%.
In the case of `OC(c1cc(C(F)(F)F)nc2c(F)cccc12)C1CCCCN1` (stereo not given) it was 0%.
`CCN1CCC(N(Cc2ccc(-c3ccc(C(F)(F)F)cc3)cc2)C(=O)Cn2nc(C)c(=O)cc2SCc2ccc(F)cc2)CC1` had an IFI of 19.6%.
`CC(C)(C)c1ccc2[nH]c(-c3ccc(/C=C/C(=O)NCc4cccc(C(F)(F)F)c4)cc3)nc2c1` registered an IFI of 2.9%.
The same measure for `CCn1c(-c2nonc2N)nc2c(-c3cccc(Cl)c3)ncc(OCCCNCc3cnc(C)nc3N)c21`: 7.62%.
Take `Cc1ccc(C(C(=O)Nc2ccc(N3CCNCC3)c(Cl)c2)c2ccccc2)cc1` (stereo not given): the IFI turned out to be 18.6%.
Take `CC(C)(C)c1ccc(C(=O)Nc2ccc3nc4c(c(N)c3c2)CCCC4)cc1`: the IFI is 4.9%.
The same measure for `Cc1cccc2nc(-c3ccc(-c4ccc(NC(=O)Nc5ccc(Cl)cc5)cc4)s3)[nH]c12`: 5.94%.
The same measure for `Oc1ccc(CCNc2nc(N/N=C/c3ccc(Cl)cc3)nc(N3CCNCC3)n2)cc1`: 0.75%; for `Fc1ccc(C=NNc2nc3ccccc3[nH]2)cc1`: 1.42%; for `COc1cccc(NC(=O)Nc2ccc(Nc3nc(C)cc(N4CCCC4)n3)cc2)c1`: 17.3%.
Consider `O=C(Nc1cc(F)cc(F)c1)N[C@H]1CCN(CCCCCNC(=O)C2CC2c2ccc(Cl)c(Cl)c2)C1` (stereo not given in full), for which the IFI is 13.6%.
The same measure for `CS(=O)(=O)c1ccc2[nH]c(-c3cc(-c4cccc(F)c4)cnc3N)nc2c1`: 6.45%; for `COc1cccc(C(=O)Nc2ccc(Nc3nc(C)cc(N(C)C)n3)cc2)c1OC`: 7.14%.
The same measure for `CN(C)CCNc1ncnc2c1[nH]c1ccc(Cl)cc12`: 0%; for `CC(=O)Oc1c(Cl)c(C)nc(C)c1-c1ccc(Oc2ccc(OC(F)(F)F)cc2)cc1`: 6.35%; for `c1ccc2c(NCCCCCCCCNc3ccnc4ccccc34)ccnc2c1`: 8.27%.
The same measure for `Cn1nccc1C(=O)NCCNCc1ccc(-c2ccc(-c3nc4cc(F)ccc4[nH]3)cc2)cc1`: 8.91%; for `Oc1ccc(CCNc2nc(NCc3ccccc3-c3ccc(C(F)(F)F)cc3)nc(N3CCCNCC3)n2)cc1`: 14.9%.
With `COc1ccc(CCNCCCCCNCCCc2ccc(Cl)cc2)cc1OC`, the IFI worked out at 2.8%.
`CC(C)(C)c1ccc(NC(=O)c2ccc(CN3CCCN(Cc4ccc(F)cc4)CC3)cc2)cc1` returned an IFI of 15.6%.

Source of the values: ChEMBL document CHEMBL1157539, “Thousands of chemical starting points for antimalarial lead identification” (Nature, 2010).
